Assay results as given in PubChem BioAssay AID1159580 (chemical genetic matrix, 2015).
Among all 5,500 compounds or so, about 2,000 (36%) were called active. About 18% were inconclusive and are not listed. No stated cut-off is given here; in the data, active means normalized growth mostly below about 0.91 (no sharp cut-off); inconclusive means no clear call, values can overlap the other calls; inactive means mostly above about 0.92. Some of the results follow.

Test: chemical genetic growth profiling, strain panel (AID 1159580);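 further: tested at 20 µM; growth read once vehicle control cultures reached saturation at 30 °C; 1 = growth at the plate median or of vehicle wells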
Conditions: S. cerevisiae deletion strains, growth OD

Measured: normalized growth

N=c1ccn2c(n1)OC1C(O)C(CO)OC12 (stereo unspecified)
inactive: locus YAL021C, strain ccr4, stronger effect = lower value 1.01 | locus YAL026C, strain drs2, stronger effect = lower value 1.02 | locus YAL030W, strain snc1, stronger effect = lower value 0.991 | locus YBL061C, strain skt5, stronger effect = lower value 1.01 | locus YBR009C, strain hhf1, stronger effect = lower value 1.01 | locus YBR023C, strain chs3, stronger effect = lower value 0.995 | locus YBR171W, strain sec66, stronger effect = lower value 1.01 | locus YBR231C, strain swc5, stronger effect = lower value 1.01 | locus YBR279W, strain paf1, stronger effect = lower value 1.01 | locus YCL011C, strain gbp2, stronger effect = lower value 1.01 | locus YCL016C, strain dcc1, stronger effect = lower value 1 | locus YCL061C, strain MRC1, stronger effect = lower value 0.986 | locus YCL069W, strain vba3, stronger effect = lower value 1.01 | locus YCR088W, strain abp1, stronger effect = lower value 1.01 | locus YDL005C, strain med2, stronger effect = lower value 0.986 | locus YDL040C, strain nat1, stronger effect = lower value 0.986 | locus YDR001C, strain nth1, stronger effect = lower value 1.01 | locus YDR069C, strain doa4, stronger effect = lower value 1.01 | locus YDR137W, strain rgp1, stronger effect = lower value 1.02 | locus YDR159W, strain sac3, stronger effect = lower value 1 | locus YDR195W, strain ref2 0.976 | locus YDR297W, strain sur2, stronger effect = lower value 0.986 | locus YDR334W, strain swr1, stronger effect = lower value 1 | locus YDR335W, strain msn5, stronger effect = lower value 1 | locus YDR392W, strain spt3, stronger effect = lower value 1.01 | locus YEL003W, strain gim4, stronger effect = lower value 1 | locus YEL037C, strain rad23, stronger effect = lower value 0.995 | locus YEL061C, strain CIN8 (second series), stronger effect = lower value 1.01 | locus YER015W, strain faa2, stronger effect = lower value 1.01 | locus YER016W, strain bim1, stronger effect = lower value 1 | locus YER111C, strain swi4, stronger effect = lower value 0.981 | locus YER155C, strain BEM2 (second series), stronger effect = lower value 1.01 | locus YFR010W, strain ubp6, stronger effect = lower value 0.998 | locus YGL167C, strain pmr1, stronger effect = lower value 1 | locus YGL173C, strain kem1, stronger effect = lower value 0.996 | locus YGL227W, strain vid30, stronger effect = lower value 1.02 | locus YGL240W, strain doc1, stronger effect = lower value 0.978 | locus YGL253W, strain hxk2, stronger effect = lower value 1 | locus YHR013C, strain ard1, stronger effect = lower value 1.01 | locus YHR027C, strain rpn1, stronger effect = lower value 1.01 | locus YHR142W, strain chs7, stronger effect = lower value 1.01 | locus YJL092W, strain hpr5, stronger effect = lower value 1.01 | locus YJL095W, strain BCK1 (second series), stronger effect = lower value 1 | locus YJL115W, strain asf1, stronger effect = lower value 1.01 | locus YJL129C, strain trk1, stronger effect = lower value 1.02 | locus YJL154C, strain vps35, stronger effect = lower value 1 | locus YJL164C, strain tpk1, stronger effect = lower value 1 | locus YJL166W, strain qcr8, stronger effect = lower value 0.982 | locus YKL160W, strain elf1, stronger effect = lower value 1 | locus YKR026C, strain gcn3, stronger effect = lower value 1.02 | locus YKR091W, strain srl3, stronger effect = lower value 1 | locus YLL001W, strain dnm1, stronger effect = lower value 0.998 | locus YLL026W, stronger effect = lower value 1 | locus YLL041C, strain sdh2, stronger effect = lower value 1 | locus YLR027C, strain aat2, stronger effect = lower value 1.01 | locus YLR221C, strain rsa3, stronger effect = lower value 0.993 | locus YLR258W, strain gsy2, stronger effect = lower value 1.01 | locus YLR262C, strain YPT6 (second series), stronger effect = lower value 1.02 | locus YLR320W, strain mms22, stronger effect = lower value 1.01 | locus YLR342W, strain FKS1, stronger effect = lower value 1.01 | locus YLR357W, strain rsc2, stronger effect = lower value 0.946 | locus YLR370C, strain arc18, stronger effect = lower value 1.01 | locus YLR384C, strain iki3, stronger effect = lower value 1 | locus YML120C, strain ndi1, stronger effect = lower value 0.993 | locus YMR058W, strain fet3, stronger effect = lower value 0.998 | locus YMR125W, strain sto1, stronger effect = lower value 0.995 | locus YMR129W, stronger effect = lower value 0.987 | locus YMR205C, strain PFK2, stronger effect = lower value 1.01 | locus YMR231W, strain pep5, stronger effect = lower value 1.01 | locus YNL071W, strain lat1, stronger effect = lower value 1.02 | locus YNL209W, strain ssb2, stronger effect = lower value 1 | locus YNL248C, strain rpa49, stronger effect = lower value 1.01 | locus YNL322C, strain KRE1 (second series), stronger effect = lower value 1.01 | locus YNR049C, strain mso1, stronger effect = lower value 1 | locus YOR001W, strain rrp6, stronger effect = lower value 1.01 | locus YOR070C, strain gyp1, stronger effect = lower value 1.01 | locus YOR080W, strain dia2, stronger effect = lower value 0.996 | locus YOR083W, strain WHI5, stronger effect = lower value 1.01 | locus YOR106W, strain vam3, stronger effect = lower value 1.02 | locus YOR265W, strain rbl2, stronger effect = lower value 0.993 | locus YOR270C, strain vph1, stronger effect = lower value 1.04 | locus YOR290C, strain snf2, stronger effect = lower value 1.01 | locus YPL051W, strain arl3, stronger effect = lower value 1 | locus YPL078C, strain atp4, stronger effect = lower value 0.996 | locus YPL106C, strain sse1, stronger effect = lower value 0.981 | locus YPL240C, strain hsp82, stronger effect = lower value 1.02
